The text below walks through data of PubChem BioAssay (NCATS).

Test [1] can be described thus: qHTS for Inhibitors of the Functional Ribonucleoprotein Complex (vRNP) of Lassa (LASV) Arenavirus: LASV Primary Screen - GLuc reporter signal (AID 1347082; calls by dose curve; tested in HEK293 reporter line; note: series mostly up to about 57 µM; nearly all actives have a fitted effect of over 60% in size). (In qHTS, concentration-response curves come from the screen itself.)
Test [2] is described as follows: qHTS for Inhibitors of the Functional Ribonucleoprotein Complex (vRNP) of Lassa (LASV) Arenavirus: Viability assay - alamar blue signal for LASV Primary Screen (AID 1347083; calls by dose curve; tested in HEK293 reporter line; note: series mostly up to about 57 µM; nearly all actives have a fitted effect of over 80% in size).
Test [3] in a line: qHTS for Inhibitors of the Functional Ribonucleoprotein Complex (vRNP) of Lymphocytic Choriomeningitis Arenaviruses (LCMV): Viability assay - alamar blue signal for LCMV Primary Screen (AID 1347085; calls by dose curve; tested in HEK293 reporter line; note: series mostly up to about 57 µM; nearly all actives have a fitted effect of over 80% in size).
Test [4] has as its target Nucleoprotein (Lymphocytic choriomeningitis virus (strain Armstrong)) (UniProt P09992). In words: qHTS for Inhibitors of the Functional Ribonucleoprotein Complex (vRNP) of Lymphocytic Choriomeningitis Arenaviruses (LCMV): LCMV Primary Screen - GLuc reporter signal (AID 1347086; calls by dose curve; note: series mostly up to about 57 µM; nearly all actives have a fitted effect of over 70% in size).
Test [5] in a line: qHTS of pediatric cancer cell lines to identify multiple opportunities for drug repurposing: Primary screen for TC32 cells (AID 1347089). Note: nearly all actives have a fitted effect of over 60% in size. Note: potency is the fitted concentration of half-maximal effect. An outline of the steps: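 A viability screen of TC32 cells was run over 48 h, with primary MIPE doses spanning 0.78 nM–46 µM and NPC doses 0.59 nM–46 µM. ATP luminescence (CellTiter-Glo) served as the read-out.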
Test [6] in a line: qHTS of pediatric cancer cell lines to identify multiple opportunities for drug repurposing: Primary screen for DAOY cells (AID 1347090). Note: series mostly up to about 46 µM; nearly all actives have a fitted effect of over 55% in size. An outline of the steps: (§1)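 Eight- or eleven-point concentration series, 48 h treatment at 37 degrees C in growth media; readout CellTiter-Glo luminescence. Potency and efficacy were taken from the concentration-response curves.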
Test [7] can be described thus: qHTS of pediatric cancer cell lines to identify multiple opportunities for drug repurposing: Primary screen for SJ-GBM2 cells (AID 1347091). Note: potency is the fitted concentration of half-maximal effect. In short, it runs like this:
as §1

Test [8] in a line: qHTS of pediatric cancer cell lines to identify multiple opportunities for drug repurposing: Primary screen for A673 cells (AID 1347092). Note: nearly all actives have a fitted effect of over 45% in size. Note: potency is the fitted concentration of half-maximal effect. An outline of the steps:
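Titration-based qHTS on A673 cells: MIPE compounds spanned 11 points (0.78 nM to 46 µM final), NPC compounds 8 points (0.59 nM to 46 µM final). Viability after 48 h was measured by ATP luminescence.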

Test [9] is described as follows: qHTS of pediatric cancer cell lines to identify multiple opportunities for drug repurposing: Primary screen for SK-N-MC cells (AID 1347093). Note: potency is the fitted concentration of half-maximal effect. In short, it runs like this: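 Metabolically active cells were quantified by ATP-dependent luminescence (CellTiter-Glo, 15 min at room temperature) following 48 h treatment. Cells had been plated at 500-1,000 per well and settled for 5 h beforehand.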

Test [10] can be described thus: qHTS of pediatric cancer cell lines to identify multiple opportunities for drug repurposing: Primary screen for BT-37 cells (AID 1347094). Note: potency is the fitted concentration of half-maximal effect. In short, it runs like this:
(§2)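 Cells seeded at 500-1,000 cells/well in growth media, rested 5 hours at 37 degrees C, 5% CO2, then dosed; MIPE compounds at 11-point (from 0.78 nM) and NPC at 8-point (from 0.59 nM) final concentrations. Viability by CellTiter-Glo luminescence after 48 hours.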

Test [11] is described as follows: qHTS of pediatric cancer cell lines to identify multiple opportunities for drug repurposing: Primary screen for NB-EBc1 cells (AID 1347095). Note: potency is the fitted concentration of half-maximal effect. In short, it runs like this:
as §2

The nature of test [12]: qHTS of pediatric cancer cell lines to identify multiple opportunities for drug repurposing: Primary screen for U-2 OS cells (AID 1347096). Note: nearly all actives have a fitted effect of over 50% in size. An outline of the steps: (§3)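 Cells (500-1,000/well) in growth media were settled 5 h at 37 degrees C, then given compounds for 48 h. Viability was read as CellTiter-Glo luminescence. Primary runs used MIPE at 11 points (0.78 nM-46 µM) and NPC at 8 points (0.59 nM-46 µM); follow-ups used 11 points.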

Test [13] is described as follows: qHTS of pediatric cancer cell lines to identify multiple opportunities for drug repurposing: Primary screen for SK-N-SH cells (AID 1347098).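 Note: DMSO served as neutral control and bortezomib at 2.3 µM as positive control; nearly all actives have a fitted effect of over 65% in size.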 An outline of the steps:
(§4)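 Cells (500-1,000/well) rested 5 h, then received compounds for 48 h; metabolically active cells were measured by CellTiter-Glo luminescence. Final concentrations spanned up to 46 µM (MIPE, 11-point) or 0.59 nM-46 µM (NPC, 8-point) in primary screens, 11-point in follow-ups.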

Test [14] in a line: qHTS of pediatric cancer cell lines to identify multiple opportunities for drug repurposing: Primary screen for NB1643 cells (AID 1347099). Note: nearly all actives have a fitted effect of over 50% in size. Note: potency is the fitted concentration of half-maximal effect. In short, it runs like this: as §2
Test [15] in a line: qHTS of pediatric cancer cell lines to identify multiple opportunities for drug repurposing: Primary screen for LAN-5 cells (AID 1347100). Note: potency is the fitted concentration of half-maximal effect. An outline of the steps: as §3
Test [16] can be described thus: qHTS of pediatric cancer cell lines to identify multiple opportunities for drug repurposing: Primary screen for BT-12 cells (AID 1347101). Note: nearly all actives have a fitted effect of over 25% in size. Note: potency is the fitted concentration of half-maximal effect. An outline of the steps:
as §4

Test [17] in a line: qHTS of pediatric cancer cell lines to identify multiple opportunities for drug repurposing: Primary screen for Rh18 cells (AID 1347102). Note: nearly all actives have a fitted effect of over 65% in size. In short, it runs like this:
as §3

Test [18] in a line: qHTS of pediatric cancer cell lines to identify multiple opportunities for drug repurposing: Primary screen for OHS-50 cells (AID 1347103). Note: nearly all actives have a fitted effect of over 40% in size. Note: potency is the fitted concentration of half-maximal effect. In short, it runs like this:
as §4

The nature of test [19]: qHTS of pediatric cancer cell lines to identify multiple opportunities for drug repurposing: Primary screen for Saos-2 cells (AID 1347097). Note: nearly all actives have a fitted effect of over 40% in size. Note: potency is the fitted concentration of half-maximal effect. An outline of the steps:
as §2

Each structure is given as a SMILES string. Inconclusive results are not listed. Activity calls are given as the source filed them. Unless noted, calls come from the whole dose curve; as a rule, active = well fitted curve in the direction sought with a large enough effect; inconclusive = small, poorly fitted or top-dose-only effect, or another doubt; inactive = no such curve, though single readings can be large; an effect the other way counts as inactive or inconclusive.

Chain of Nucleoprotein (Lymphocytic choriomeningitis virus (strain Armstrong)) (P09992 whole entry, looked up): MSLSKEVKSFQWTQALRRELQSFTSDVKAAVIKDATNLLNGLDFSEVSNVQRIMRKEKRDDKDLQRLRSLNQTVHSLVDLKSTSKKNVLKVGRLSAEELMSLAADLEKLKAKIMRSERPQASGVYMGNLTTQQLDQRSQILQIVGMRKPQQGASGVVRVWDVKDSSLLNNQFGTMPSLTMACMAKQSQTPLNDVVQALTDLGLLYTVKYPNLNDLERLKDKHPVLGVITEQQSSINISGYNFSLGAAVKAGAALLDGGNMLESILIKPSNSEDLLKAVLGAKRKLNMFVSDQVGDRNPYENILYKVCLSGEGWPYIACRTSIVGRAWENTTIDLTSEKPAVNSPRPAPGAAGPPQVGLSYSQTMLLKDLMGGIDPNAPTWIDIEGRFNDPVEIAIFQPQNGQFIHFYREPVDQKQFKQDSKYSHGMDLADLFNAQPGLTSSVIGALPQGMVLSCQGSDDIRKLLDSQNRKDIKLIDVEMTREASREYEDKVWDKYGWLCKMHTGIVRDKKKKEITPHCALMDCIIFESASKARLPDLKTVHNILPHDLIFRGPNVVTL

With `O=[N+]([O-])/N=C1\NCCN1Cc1ccc(Cl)nc1`, the Potency result in test [1], in test [2], in test [3], in test [4], in [5] and in [6] was “inactive” each time. Moreover, the Potency result in [7], in [8], in test [9], in test [10], in test [11] and in test [12] was “inactive” throughout. The Potency entry in test [13], in [14], in test [15], in [16], in test [17] and in [18] was “inactive” each time.
With `C1CCC(NC2CCCCC2)CC1`, the Potency entry in [1], in test [2], in [3], in test [4], in [5] and in [6] was “inactive” each time. Also, the Potency entry in test [7], in [8], in test [9], in [10], in [11] and in test [12] was “inactive” each time. Further, the Potency result in test [19], in test [13], in [14], in test [15], in test [16] and in test [17] was “inactive” throughout. The Potency result in [18] is “inactive”.
Consider `CCCC[N+]1(C)[C@H]2CC(OC(=O)[C@H](CO)c3ccccc3)C[C@H]1[C@H]1O[C@H]12` (stereo partly specified), for which the Potency result in [1], in test [2], in [3], in test [4], in test [5] and in test [6] was “inactive” in each case. Also, the Potency entry in test [7], in test [8], in test [9], in [11], in test [12] and in [19] was “inactive” throughout. The Potency result in [13], in [14], in [15], in [16], in test [17] and in test [18] was “inactive” throughout.
As to `CC(O)=C(C#N)C(=O)Nc1cc(Br)ccc1Br`, the Potency entry in test [1], in test [2], in test [3], in test [4], in [5] and in test [6] was “inactive” throughout. Moreover, the Potency result in test [8], in test [10], in test [16], in [17] and in [18] was “inactive” each time. The Potency in [9] is 0.332 µM (active); in test [14], 1.32 µM (active).
Consider `O=C1C(I)=CC(=C(c2cc(I)c(O)c(I)c2)c2ccccc2C(=O)O)C=C1I`, for which the Potency result in test [1], in [2], in test [3], in test [4], in [5] and in test [6] was “inactive” in each case. In addition, the Potency entry in [7], in test [10], in test [11], in [12], in test [19] and in test [13] was “inactive” throughout. Besides, the Potency entry in test [15], in [16], in test [17] and in test [18] was “inactive” throughout.
With `COc1cc2cc(c1Cl)N(C)C(=O)C[C@H](OC(=O)C(C)C)[C@]1(C)O[C@H]1[C@H](C)[C@@H]1C[C@@](O)(NC(=O)O1)[C@H](OC)C=CC=C(C)C2`, the Potency entry in [1], in test [2], in [3], in test [4], in [12] and in test [17] was “inactive” each time. For the same molecule, the Potency in test [5] was 0.208 µM (active); in test [7] it was 0.001 µM (active); in test [8], 0.001 µM (active); in test [9], 0.001 µM (active); in test [10], 3.85 µM (active); in [11], 0.001 µM (active). Besides, the Potency in test [19] was 0.662 µM (active); in [15], 0.001 µM (active); in test [16] it was 0.0485 µM (active); in [18], 0.001 µM (active).
Regarding `C[C@]12CC[C@H]3[C@@H](CCC4=CC(=O)CC[C@@]43C)[C@H]1CC[C@H]2O`, the Potency result in [1], in test [2], in test [3], in [4], in test [5] and in test [6] was “inactive” throughout. For the same molecule, the Potency result in test [7], in [9], in [11], in test [12], in [19] and in test [13] was “inactive” throughout. The Potency result in test [14], in test [15], in [16] and in test [17] was “inactive” throughout.
